According to PubChem BioAssay (EPA / NIEHS):
Values joined by “and” are separate entries in the source; they are usually repeats but may differ in a detail not shown here. Equal entries are not always repeated. Some compounds were tested as several samples or in several runs, with calls that do not always agree. Active and inactive are the calls of the source. How the source made its calls: active means hit-call score of the fitted dose curve at least 0.9, where 1 is the maximum; inactive means score below 0.9.

Test: CCTE_Shafer_MEA_dev_firing_rate_mean: CCTE's Neural Network Formation Assay for Mean Firing Rate, Shafer Lab (AID 2284031);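 on AC50: curve fitted for loss of firing so AC50 reflects decreased mean firing rate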
Protocol: CCTE_Shafer_MEA_dev assay is conducted using Axion Biosystems 48 well microelectrode array (MEA) plates and Maestro recording system. Each well of the MEA plate contains a grid of 16 microelectrodes embedded in the culture surface. Electrically active cells, such as neurons, can be cultured over the electrodes, and electrical activity in these cells can be recorded extracellularly. The spontaneous firing of neurons is captured from each electrode on a microsecond timescale providing both temporally and spatially precise data. […] The CCTE_Shafer_MEA_dev assay uses primary cultures of rat cortical neurons. Recordings are made on days post-plating 5, 7, 9 and 12. As these cultures mature over time, neural networks develop functional activity and form cohesive networks in which electrical activity can be highly coordinated. CCTE_Shafer_MEA_dev_firing_rate_mean is 1 of 19 assay components of the CCTE_Shafer_MEA_dev assay. It measures the frequency of spikes (action potential firings) as the total number of spikes divided by the length of the recording in a microelectrode array (MEA) using Axion Biosystems Maestro 768 channel amplifier with the AxIS adaptive spike detector. The firing rate is averaged across the active electrodes to report a well-mean value. To collapse across multiple recordings made on days post-plating 5, 7, 9 and 12, the trapezoidal area-under-the-curve of the component is calculated.Data from the assay component CCTE_Shafer_MEA_dev_firing_rate_mean was analyzed into 1 assay endpoint. This assay endpoint, CCTE_Shafer_MEA_dev_firing_rate_mean, was analyzed in the negative analysis fitting direction relative to DMSO as the negative control and baseline of activity. Using a type of functional reporter, gain or loss-of-signal activity can be used to understand electrical activity.
On the day prior to culture, each well was coated thoroughly with 150 uL of 0.05% polyethyleneimine (PEI, Sigma Cat P3143) in 50 mM HEPES (Sigma Cat H7523) at a pH of 8. The plate was incubated at 37C for one hour. PEI was rinsed out with 500 uL of sterile water three times. Plates were stored at 4C until the day of culture. This culture was plated at a seeding density of 1.5 x 10^5 cells/well on a 48-well MEA plate, prepared as described above. Cells were administered via a 25 uL media/laminin ([…]; Sigma Cat L2020-1MG) drop directly onto the microelectrode array, as adding the cells with the laminin results in better attachment than pre-coating with laminin. After 2 hours, an additional 475 uL of cortical media was added and the cells returned to the incubator. Exposure starts at day 0 of plating and is continued over twelve days of network development until the experiment is terminated. Cells are fed with fresh medium on DIV 5 and 9, following the recordings on those days. The entire volume of media in the well is exchanged and any vehicle or compound treatment is renewed. Complete details are found in OP-NHEERL/ISTD/SBB/TJS/2015-03-r0 (available on request, email shafer.tim@epa.gov). Measurement of the electrical activity is non-invasive, and recordings can be made from the same plate over multiple different days of the culture. In cortical neurons, this allows for the measurement of extracellular action potentials over the period during which networks form in the MEA plate.

SMILES	outcome	AC50
CCN(CC)c1nc(C)cc(OP(=S)(OC)OC)n1	inactive	
CC(C)(C)C(=O)C(Oc1ccc(Cl)cc1)n1cncn1 (stereo unspecified)	inactive	
COP(=O)(OC)O/C(C)=C/C(=O)N(C)C	inactive	
CC1(C)C(C=C(Cl)Cl)C1C(=O)OC(C#N)c1cccc(Oc2ccccc2)c1 (stereo unspecified)	inactive	2.98 µM (active)
CCCN(CC)CC1COC2(CCC(C(C)(C)C)CC2)O1 (stereo unspecified)		0.066 µM (active)
CCSC(=O)N1CCCCCC1	inactive	
COP(=S)(OC)SCn1nnc2ccccc2c1=O	inactive	
CS(=O)(=O)c1ccc(C(=O)C2C(=O)CCCC2=O)c([N+](=O)[O-])c1	inactive	
CN/C(=N\[N+](=O)[O-])NCc1cnc(Cl)s1	inactive	
N#CN=C1SCCN1Cc1ccc(Cl)nc1	inactive	
CS(=O)(=O)c1cc(C(F)(F)F)ccc1C(=O)c1cnoc1C1CC1	inactive	
CO/N=C(/C1=NOCCO1)c1ccccc1Oc1ncnc(Oc2ccccc2Cl)c1F		589 nM (active) and 960 nM (active)
CCNC(=O)NC(=O)C(C#N)=NOC	inactive	
Cc1c(COC(=O)[C@@H]2[C@H](/C=C(\Cl)C(F)(F)F)C2(C)C)cccc1-c1ccccc1		847 nM (active) and 2.07 µM (active)
C=C(C)CN(CC)c1c([N+](=O)[O-])cc(C(F)(F)F)cc1[N+](=O)[O-]		12.8 µM (active)
COP(=S)(OC)Oc1ccc([N+](=O)[O-])c(C)c1	inactive	
CC(C)=CC1C(C(=O)OCc2coc(Cc3ccccc3)c2)C1(C)C (stereo unspecified)	inactive	
CCOP(=O)(OCC)Oc1nc(Cl)c(Cl)cc1Cl	inactive	
O=C(Nc1ccccc1-c1ccc(Cl)cc1)c1cccnc1Cl	inactive	4.96 µM (active)
O=C1C2CC=CCC2C(=O)N1SC(Cl)(Cl)Cl (stereo unspecified)	inactive	
CC1(C)C(C(=O)OC(C#N)c2cccc(Oc3ccccc3)c2)C1(C)C (stereo unspecified)	inactive	
COC(=O)N(C(=O)N1CO[C@@]2(C(=O)OC)Cc3cc(Cl)ccc3C2=N1)c1ccc(OC(F)(F)F)cc1	inactive	
CCOC(=O)C(C)OC(=O)c1cc(Oc2ccc(C(F)(F)F)cc2Cl)ccc1[N+](=O)[O-] (stereo unspecified)	inactive	
CNC(=O)Oc1cccc2ccccc12	inactive	
